Assay results published in PubChem BioAssay AID1159580 (chemical genetic matrix, 2015).
“And” between values parts separate entries of the source, which are not always exact repeats. Equal values may be shown once. Out of some 5,500 compounds screened, about 2,000 (36%) were called active. About 18% were inconclusive and are not listed. Rule as the data show it: active = normalized growth mostly below about 0.91 (no sharp cut-off); inconclusive = no clear call, values can overlap the other calls; inactive = mostly above about 0.92. Some of the results follow.

Assay: chemical genetic growth profiling, strain panel (AID 1159580);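 also: tested at 20 µM; growth read once vehicle control cultures reached saturation at 30 °C; 1 = growth at the plate median or of vehicle wells; lower values mean less growth of the strain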
Conditions: S. cerevisiae deletion strains, growth OD

Measured: normalized growth

C/C=C(/C)C(=O)O[C@@H]1[C@H](OC(C)=O)[C@@]2(CO)C(CC1(C)C)C1=CCC3[C@@]4(C)CC[C@H](O[C@@H]5O[C@H](C(=O)O)[C@@H](O[C@@H]6O[C@H](CO)[C@@H](O)[C@H](O)[C@H]6O)[C@H](O)[C@H]5O[C@@H]5O[C@H](CO)[C@@H](O)[C@H](O)[C@H]5O)[C@](C)(CO)C4CC[C@@]3(C)[C@]1(C)C[C@H]2O (some centres not stated)
inactive: locus YAL021C, strain ccr4, hits give low values 1.01 | locus YAL026C, strain drs2, hits give low values 0.983 | locus YAL030W, strain snc1, hits give low values 0.987 | locus YBL061C, strain skt5, hits give low values 0.983 | locus YBR009C, strain hhf1, hits give low values 0.938 | locus YBR021W, strain FUR4, hits give low values 0.989 | locus YBR023C, strain chs3, hits give low values 0.992 | locus YBR171W, strain sec66, hits give low values 0.996 | locus YBR229C, strain ROT2, hits give low values 1.01 | locus YBR231C, strain swc5, hits give low values 0.979 | locus YBR279W, strain paf1, hits give low values 0.989 | locus YCL011C, strain gbp2, hits give low values 0.986 | locus YCL016C, strain dcc1, hits give low values 0.994 | locus YCL029C, strain bik1, hits give low values 1.03 | locus YCL061C, strain MRC1, hits give low values 0.981 | locus YCL069W, strain vba3, hits give low values 0.987 | locus YCR088W, strain abp1, hits give low values 0.989 | locus YDL005C, strain med2, hits give low values 0.982 | locus YDL035C, strain GPR1, hits give low values 1.02 | locus YDL040C, strain nat1, hits give low values 0.973 | locus YDL074C, strain BRE1, hits give low values 0.999 | locus YDL101C, strain DUN1, hits give low values 1.02 | locus YDL185W, strain tfp1, hits give low values 1.02 | locus YDL192W, strain arf1, hits give low values 1.02 | locus YDR001C, strain nth1, hits give low values 0.981 | locus YDR069C, strain doa4, hits give low values 0.982 | locus YDR101C, strain arx1, hits give low values 1.01 | locus YDR137W, strain rgp1, hits give low values 0.975 | locus YDR159W, strain sac3, hits give low values 0.96 | locus YDR162C, strain NBP2, hits give low values 1.02 | locus YDR195W, strain ref2 0.929 | locus YDR297W, strain sur2, hits give low values 0.993 | locus YDR318W, strain mcm21, hits give low values 1.03 | locus YDR334W, strain swr1, hits give low values 0.985 | locus YDR335W, strain msn5, hits give low values 0.989 | locus YDR388W, hits give low values 1.02 | locus YDR392W, strain spt3, hits give low values 0.874 | locus YDR502C, strain sam2, hits give low values 1.02 | locus YEL003W, strain gim4, hits give low values 0.992 | locus YEL037C, strain rad23, hits give low values 0.991 | locus YEL061C, strain CIN8 (second series), hits give low values 0.987 | locus YEL061C, strain CIN8, hits give low values 1.01 | locus YER015W, strain faa2, hits give low values 0.983 | locus YER016W, strain bim1, hits give low values 0.991 | locus YER110C, hits give low values 1.03 | locus YER111C, strain swi4, hits give low values 0.968 | locus YER155C, strain BEM2 (second series), hits give low values 0.997 | locus YER155C, strain BEM2, hits give low values 0.999 | locus YER167W, strain BCK2, hits give low values 1.01 | locus YFR010W, strain ubp6, hits give low values 0.991 | locus YGL078C, strain dbp3, hits give low values 1.02 | locus YGL086W, strain mad1, hits give low values 1.03 | locus YGL167C, strain pmr1, hits give low values 0.987 | locus YGL173C, strain kem1, hits give low values 0.966 | locus YGL227W, strain vid30, hits give low values 0.982 | locus YGL240W, strain doc1, hits give low values 0.97 | locus YGL248W, strain PDE1, hits give low values 1.01 | locus YGL253W, strain hxk2, hits give low values 0.974 | locus YGR135W, strain pre9, hits give low values 1.01 | locus YGR252W, strain gcn5, hits give low values 0.965 | locus YHR013C, strain ard1, hits give low values 0.965 | locus YHR027C, strain rpn1, hits give low values 0.992 | locus YHR030C, strain SLT2, hits give low values 1.01 and 0.987 | locus YHR079C, strain IRE1 (second series), hits give low values 1.03 | locus YHR079C, strain IRE1, hits give low values 0.972 | locus YHR094C, strain hxt1, hits give low values 1.03 | locus YHR129C, strain ARP1, hits give low values 1.01 | locus YHR142W, strain chs7, hits give low values 1.01 | locus YHR200W, strain rpn10, hits give low values 1.01 | locus YIL066C, strain RNR3, hits give low values 1.01 | locus YIL073C, strain SPO22, hits give low values 1.15 | locus YIL125W, strain kgd1, hits give low values 1.02 | locus YIR030C, strain dcg1, hits give low values 1.03 | locus YJL092W, strain hpr5, hits give low values 0.989 | locus YJL095W, strain BCK1 (second series), hits give low values 0.992 | locus YJL095W, strain BCK1, hits give low values 1.02 and 0.969 | locus YJL115W, strain asf1, hits give low values 0.989 | locus YJL129C, strain trk1, hits give low values 0.984 | locus YJL134W, strain LCB3, hits give low values 1 | locus YJL154C, strain vps35, hits give low values 0.987 | locus YJL164C, strain tpk1, hits give low values 1.01 | locus YJL166W, strain qcr8, hits give low values 1 | locus YJL168C, strain set2, hits give low values 1.01 | locus YJL187C, strain SWE1 (second series), hits give low values 1.02 | locus YJL187C, strain SWE1, hits give low values 0.996 | locus YJR043C, strain POL32, hits give low values 0.99 | locus YJR066W, strain TOR1, hits give low values 1.01
